{"source": "PubChem BioAssay AID1645853", "about": "(Buhrlage Lab, Dana-Farber Cancer Institute and Novartis …, 2021)", "note": "About 2,000 (4.3%) of roughly 47,000 compounds were called active. Rule as the data show it: active = inhibition above about 30%; inactive = the rest. What follows is part of a selection rich in actives, with near analogues and random picks from the rest."}
{"biological_target": "Ubiquitin carboxyl-terminal hydrolase 8 (Homo sapiens) (UniProt P40818)", "sequence (P40818 whole entry, looked up)": "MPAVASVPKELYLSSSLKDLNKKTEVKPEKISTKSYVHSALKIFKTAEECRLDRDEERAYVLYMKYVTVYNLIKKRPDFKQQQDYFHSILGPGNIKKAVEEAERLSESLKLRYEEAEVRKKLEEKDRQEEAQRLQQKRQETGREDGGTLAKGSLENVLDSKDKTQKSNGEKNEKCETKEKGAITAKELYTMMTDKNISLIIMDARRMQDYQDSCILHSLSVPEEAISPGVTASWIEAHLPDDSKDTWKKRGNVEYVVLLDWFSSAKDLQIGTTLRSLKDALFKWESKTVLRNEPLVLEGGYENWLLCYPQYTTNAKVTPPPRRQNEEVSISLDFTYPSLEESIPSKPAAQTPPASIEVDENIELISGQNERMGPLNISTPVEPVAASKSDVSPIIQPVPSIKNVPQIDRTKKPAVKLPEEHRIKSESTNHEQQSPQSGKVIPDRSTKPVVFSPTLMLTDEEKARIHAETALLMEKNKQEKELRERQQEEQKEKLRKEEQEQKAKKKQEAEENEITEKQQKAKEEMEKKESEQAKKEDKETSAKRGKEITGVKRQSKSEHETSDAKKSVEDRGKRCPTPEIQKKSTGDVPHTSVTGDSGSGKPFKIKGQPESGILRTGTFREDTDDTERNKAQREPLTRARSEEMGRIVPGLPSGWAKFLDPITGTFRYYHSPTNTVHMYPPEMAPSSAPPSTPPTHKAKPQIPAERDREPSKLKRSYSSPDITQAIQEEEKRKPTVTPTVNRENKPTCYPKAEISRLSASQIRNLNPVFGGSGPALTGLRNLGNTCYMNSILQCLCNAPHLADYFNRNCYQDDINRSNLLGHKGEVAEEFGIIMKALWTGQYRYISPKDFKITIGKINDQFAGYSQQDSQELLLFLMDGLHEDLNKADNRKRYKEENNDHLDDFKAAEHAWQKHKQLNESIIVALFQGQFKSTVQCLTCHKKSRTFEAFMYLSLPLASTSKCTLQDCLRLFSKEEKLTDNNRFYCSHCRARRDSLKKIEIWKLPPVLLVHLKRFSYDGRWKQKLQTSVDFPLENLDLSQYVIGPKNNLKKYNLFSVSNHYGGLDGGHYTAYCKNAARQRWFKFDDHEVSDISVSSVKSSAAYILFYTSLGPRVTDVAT", "experiment": "inhibitors of human USP8 deubiquitinase (AID 1645853)", "conditions": "purified USP8, Ub-rhodamine cleavage fluorescence, 30 min; at 20 µM; hits give high values"}
{"molecule": "CN1CCCN(C(=O)c2cc(-c3ccn(C)n3)n3ccccc23)CC1", "inhibition": "-22.2% (inactive)"}
{"molecule": "Cc1nc(-c2ccc(C)c(S(=O)(=O)NCC(=O)Nc3cccc(Cl)c3)c2)no1", "inhibition": "7.8% (inactive)"}
{"molecule": "COCCn1c(=O)[nH]c2cc(C(=O)NCc3ccc(Cl)cc3)ccc2c1=O", "inhibition": "-1.21% (inactive)"}
{"molecule": "COc1cc(C2CCN(S(=O)(=O)c3cccc(C#N)c3)CC2)on1", "inhibition": "-4.99% (inactive)"}
{"molecule": "CCc1cccc(C)c1NC(=O)CSc1nc2c(c(=O)[nH]1)CCCC2", "inhibition": "18% (inactive)"}
{"molecule": "O=C(c1ccc(N2CCCC2)nn1)N1CCN(c2ccccn2)CC1", "inhibition": "-50.6% (inactive)"}
{"molecule": "O=C(Cc1ccc(Cl)cc1)NCC(=O)Nc1nc2ccccc2[nH]1", "inhibition": "-1.55% (inactive)"}
{"molecule": "COc1ccccc1CNC(=O)c1ccccc1N1C(=O)[C@@H]2Cc3c([nH]c4ccccc34)C(C)N2C1=O", "note": "(some centres undefined)", "inhibition": "-25.4% (inactive)"}
{"molecule": "Cc1cc(NC(=O)COC(=O)c2cccc(C)c2O)ccc1Br", "inhibition": "0.58% (inactive)"}
{"molecule": "O=C1c2ccccc2-c2nnc(-c3ccc(Oc4ccccc4)cc3)cc21", "inhibition": "14.8% (inactive)"}
{"molecule": "COc1ccc(NC(=O)CS(=O)(=O)c2cn(CC(=O)N3CCCC3)c3ccccc23)cc1", "inhibition": "-8.78% (inactive)"}
{"molecule": "Cc1cnc(NC(=O)Cn2cnc3c2c(=O)n(C)c(=O)n3C)s1", "inhibition": "19.6% (inactive)"}
{"molecule": "COc1cc(-c2nc3c4cnn(-c5ccccc5)c4ncn3n2)cc(OC)c1OC", "inhibition": "-3.12% (inactive)"}
{"molecule": "N#Cc1ccc(NC(=O)COC(=O)c2ccc3ccccc3n2)cc1", "inhibition": "-17.7% (inactive)"}
{"molecule": "O=C1CN(C(=O)CNc2ccccc2N2CCCC2=O)c2ccccc2N1", "inhibition": "4.28% (inactive)"}
{"molecule": "CC1=C(C(=O)Nc2ccccc2)C(c2cccs2)n2ncnc2N1", "note": "(centres undefined)", "inhibition": "-32.6% (inactive)"}
{"molecule": "COc1cccc(CNC(=O)N2CCN(Cc3ccc4nccnc4c3)CC2)c1", "inhibition": "-8.24% (inactive)"}
{"molecule": "O=c1c2c(ncn2C2CCCC2)n(Cc2ccccc2)c(=O)n1Cc1ccccc1", "inhibition": "1.24% (inactive)"}
{"molecule": "CCc1nnc2ccc(S(=O)(=O)N(CC)c3ccccc3)cn12", "inhibition": "-281% (inactive)"}
{"molecule": "O=C1NC2(COC3(CCN(Cc4cccnc4)CC3)C2)Nc2ccc(Cl)cc21", "note": "(centres undefined)", "inhibition": "-202% (inactive)"}
{"molecule": "COc1ccc(-c2nc3c(c(=O)c4ccccc4n3C)c(=O)n2CCc2ccc(OC)c(OC)c2)cc1", "inhibition": "33.9% (active)"}
{"molecule": "Cc1c(-c2nn3c(-c4ccco4)nnc3s2)cccc1[N+](=O)[O-]", "inhibition": "89.2% (active)"}
{"molecule": "O=C(CCCn1c(=O)c2ccccc2n(Cc2ccccc2F)c1=O)NC1CCCC1", "inhibition": "5.2% (inactive)"}
{"molecule": "COc1cccc(NC(=O)c2nnn(Cc3nc(-c4cccc(C)c4)oc3C)c2N)c1", "inhibition": "-2.67% (inactive)"}
{"molecule": "CCN(C(=O)CSc1nnc(-c2ccncc2)o1)c1ccccc1", "inhibition": "14.4% (inactive)"}
{"molecule": "CC1=C(C(=O)Nc2ccc(C)cc2C)C(c2cccs2)n2c(nc3ccccc32)N1", "note": "(centres undefined)", "inhibition": "31.4% (active)"}
{"molecule": "Nc1ccc(C(=O)OCC(=O)NC2CCCc3ccccc32)cc1[N+](=O)[O-]", "note": "(centres undefined)", "inhibition": "50.4% (active)"}
{"molecule": "Clc1ccccc1C1SCC2=Nc3ccccc3CN21", "note": "(centres undefined)", "inhibition": "-101% (inactive)"}
{"molecule": "CCc1cc(=O)n(CC(=O)NCC2CCCO2)c(N)n1", "note": "(centres undefined)", "inhibition": "0.518% (inactive)"}
{"molecule": "CN(C)S(=O)(=O)N1CCOC(c2cncc(-c3cccc(F)c3)n2)C1", "note": "(centres undefined)", "inhibition": "-2.26% (inactive)"}
{"molecule": "COc1ccc(-c2ccc3nc(N4CCC(C(N)=O)CC4)sc3n2)cc1", "inhibition": "-18.5% (inactive)"}
{"molecule": "O=S(=O)(Nc1ccc2[nH]ncc2c1)c1ccccc1Cl", "inhibition": "47% (active)"}
{"molecule": "COc1ccc(C(=O)NCC(c2cccnc2)S(=O)(=O)c2ccc(C)cc2)cc1OC", "note": "(centres undefined)", "inhibition": "-8.69% (inactive)"}
{"molecule": "Cc1cccc(CNC(=O)CN2C(=O)C3CCCN3C(=O)c3cccc(C)c32)c1", "note": "(centres undefined)", "inhibition": "5.77% (inactive)"}
{"molecule": "C[C@H](NC(=O)Cc1ccc(Cl)cc1)C(=O)N1CCC2(CC1)NCCc1[nH]cnc12", "inhibition": "21.2% (inactive)"}
{"molecule": "COCCN1C(=O)Cc2c(C)nc(C3(C)CCCN(c4cc(C)ncn4)C3)nc21", "note": "(centres undefined)", "inhibition": "6.73% (inactive)"}
{"molecule": "CC(C)NC(=O)c1cccc(-n2cnnn2)c1", "inhibition": "-259% (inactive)"}
{"molecule": "Cc1cccc(-c2nnc3ccc(N4CCC(C(=O)NC(C)Cc5ccco5)CC4)nn23)c1", "note": "(centres undefined)", "inhibition": "-6.13% (inactive)"}
{"molecule": "Cn1cc(-c2nc(CN3CCCC3Cn3cccn3)cs2)cn1", "note": "(centres undefined)", "inhibition": "-48.6% (inactive)"}
{"molecule": "O=C(COc1cccc2ccc(N3CCC(Cc4ccccc4)CC3)nc12)Nc1cccc(F)c1", "inhibition": "84.1% (active)"}
{"molecule": "Cc1nc(N)ncc1C(=O)N1CCCC(C)(C(=O)NC2CCCC2)C1", "note": "(centres undefined)", "inhibition": "4.82% (inactive)"}
{"molecule": "Cc1ccn2cc(-c3ccc(NS(=O)(=O)c4cc(C)c(C)cc4C)cc3)nc2n1", "inhibition": "21.4% (inactive)"}
{"molecule": "Cn1c(=O)c(-c2ccc(C(=O)NCc3ccc(F)cc3F)cc2)nc2cccnc21", "inhibition": "15.4% (inactive)"}
{"molecule": "COc1cccc(S(=O)(=O)N2CCC(c3nccc(C)n3)C2)c1", "note": "(centres undefined)", "inhibition": "0.292% (inactive)"}
{"molecule": "O=C(CSc1ccc2nnc(-c3ccccc3)n2n1)N1CCCc2ccccc21", "inhibition": "29.4% (inactive)"}
{"molecule": "Cc1nc(C2CCN(C(=O)Cc3ccc(F)cc3)CC2)ncc1C(N)=O", "inhibition": "0.65% (inactive)"}
{"molecule": "CC(=O)N1CCc2cc(S(=O)(=O)Nc3ccccc3N3CCN(C)CC3)ccc21", "inhibition": "-8.86% (inactive)"}
{"molecule": "COC(=O)c1cc2c(ccn2C)n1CC(=O)N1CCN(Cc2ccc3c(c2)OCO3)CC1", "inhibition": "22.5% (inactive)"}
{"molecule": "Cc1cc(C)c2nc3c(cc2c1)CN(Cc1ccco1)C(=O)O3", "inhibition": "75.7% (active)"}
{"molecule": "CCOc1ccc2c(c1)c(=O)c(C(=O)c1ccccc1)cn2CC(=O)Nc1ccc(OC)cc1", "inhibition": "93.8% (active)"}
{"molecule": "O=C(Cc1cccc(C(F)(F)F)c1)Nc1cccn2ncnc12", "inhibition": "2.29% (inactive)"}
{"molecule": "COc1ccc(CCNC(=O)CCCn2c(=O)c3ccccc3n(CC(=O)OCc3ccccc3)c2=O)cc1OC", "inhibition": "1.77% (inactive)"}
{"molecule": "CC(C)NS(=O)(=O)c1ccc(NC(=O)c2cccnc2)cc1", "inhibition": "4.16% (inactive)"}
{"molecule": "O=C(O)CC1(CC(=O)Nc2ccc(Oc3ccccc3)cc2)CCCC1", "inhibition": "33% (active)"}
{"molecule": "CCC(C)[C@H](NC(=O)[C@@H]1Cc2c([nH]c3ccccc23)C2c3ccccc3C(=O)N21)C(=O)NCCc1ccccc1", "note": "(some centres undefined)", "inhibition": "-10.4% (inactive)"}
{"molecule": "O=C(NCCc1cccnc1)c1ccn(-c2ccc3ccccn23)n1", "inhibition": "-25.8% (inactive)"}
{"molecule": "CN(C)c1ccc(S(=O)(=O)NCC(=O)NCC2CCCCC2)cc1[N+](=O)[O-]", "inhibition": "-110% (inactive)"}
{"molecule": "C=C1CCC2[C@](C)(CCC[C@]2(C)C(=O)OC)[C@H]1CCc1ccoc1C[N+](C)(C)Cc1ccccc1", "note": "(some centres undefined)", "inhibition": "30.8% (active)"}
{"molecule": "O=C(CC1C(=O)OCCN1Cc1ccccc1)Nc1cccc(F)c1", "note": "(centres undefined)", "inhibition": "-10.4% (inactive)"}
{"molecule": "O=C(Cn1cccc(-c2nc(-c3ccccc3)no2)c1=O)Nc1ccccc1F", "inhibition": "90.4% (active)"}
{"molecule": "COc1ccc(CN2Cc3ccccc3OC3(CCC(CO)CC3)C2)c(F)c1", "note": "(centres undefined)", "inhibition": "-66.5% (inactive)"}
{"molecule": "O=S(=O)(Nc1cccc(O)c1)c1ccc2oc3ccc(S(=O)(=O)Nc4cccc(O)c4)cc3c2c1", "inhibition": "9.24% (inactive)"}
{"molecule": "CC(C)N(C(=O)CSc1nc2ccc([N+](=O)[O-])cc2s1)C(C)C", "inhibition": "49.5% (active)"}
{"molecule": "O=C(COc1cccc2ccc(N3CCC(Cc4ccccc4)CC3)nc12)NCc1ccc(F)cc1", "inhibition": "65.7% (active)"}
{"molecule": "COc1ccc(-c2ocnc2C(=O)NCc2ccc(OC)c(OC)c2)cc1", "inhibition": "3.07% (inactive)"}
{"molecule": "CCN1CCN(c2ccc(NC(=O)C3CCCCC3)cn2)C1=O", "inhibition": "1.18% (inactive)"}
{"molecule": "COc1ccccc1CNCc1c(C(=O)O)c(C)n(-c2ccccc2)c1C", "inhibition": "27.6% (inactive)"}
{"molecule": "Cc1nn(C)c(C)c1CNC(=O)c1cc2cn(C3CCCC3)cc2s1", "inhibition": "-141% (inactive)"}
{"molecule": "O=C(NCC1CC1)[C@H]1C[C@@H]2CN(CC3CC3)C[C@H]1O2", "inhibition": "-27.5% (inactive)"}
{"molecule": "COc1ccc(NC(=O)CSc2cn(CC(=O)N3CCCC3)c3ccccc23)cc1", "inhibition": "-38.7% (inactive)"}
{"molecule": "CNC(=O)C1(C)CN(C(=O)c2ccc3[nH]c(C)c(C)c3c2)CCO1", "note": "(centres undefined)", "inhibition": "-61.8% (inactive)"}
{"molecule": "COc1cccc(NC(=O)Nc2nccn(-c3ccccc3)c2=O)c1", "inhibition": "5.06% (inactive)"}
{"molecule": "COc1ccc(CC2c3cc(OC)c(OC)cc3CCN2C(=O)c2ccc(C)c(Cl)c2)cc1OC", "note": "(centres undefined)", "inhibition": "36.3% (active)"}
{"molecule": "Cc1noc(-c2cccn(Cc3cc(F)ccc3F)c2=O)n1", "inhibition": "2.57% (inactive)"}
{"molecule": "CC1(C)[C@H](Cc2cc(-c3ccccc3)on2)C[C@@H]1NC(=O)C1CC1", "inhibition": "-0.801% (inactive)"}
{"molecule": "Nn1c(SCC(=O)Nc2ccccc2F)nnc1-c1n[nH]c2c1CCC2", "inhibition": "7.87% (inactive)"}
{"molecule": "O=C(NCc1ccc2c(c1)OCO2)c1cc2c(s1)CS(=O)(=O)C2", "inhibition": "47.6% (active)"}
{"molecule": "COc1ccc(NC(=O)c2ccnc(Nc3ccc(OC)cc3)c2)cc1", "inhibition": "25.4% (inactive)"}
{"molecule": "COCCNC(=O)c1ccc2nnc3ncn(C(C)C)c3c2c1", "inhibition": "-31.7% (inactive)"}
{"molecule": "Cc1cc(F)ccc1NC(=O)c1cc(C2CC2)n2nccc2n1", "inhibition": "-4.45% (inactive)"}
{"molecule": "O=C(/C=C/c1ccc(Cl)cc1)Nc1ccc2c(c1)OCCO2", "inhibition": "-8.51% (inactive)"}
{"molecule": "Cn1cccc1/C(C#N)=C\\c1ccc2c(c1)OCO2", "inhibition": "76.2% (active)"}
{"molecule": "Cc1ccccc1NC(=O)Cc1csc2nc(-c3ccc(F)cc3)cn12", "inhibition": "85.8% (active)"}
{"molecule": "Cc1nnn(C23CC4CC(CC(C(=O)NC5CCCC5)(C4)C2)C3)n1", "inhibition": "30.1% (active)"}
{"molecule": "Cc1nn(-c2ccc(F)cc2)c(C)c1S(=O)(=O)NCc1ccc2c(c1)OCO2", "inhibition": "-20.2% (inactive)"}
{"molecule": "O=C(NCCC(=O)N1CCC2(CC1)NCCc1[nH]cnc12)c1ccc(-c2ccccc2)cc1", "inhibition": "34.7% (active)"}
{"molecule": "COc1ccc(CC(=O)Nc2ccc3c(c2)CCC3)cc1S(=O)(=O)N1CCOCC1", "inhibition": "0.366% (inactive)"}
{"molecule": "CCCc1noc(-c2ccc(-n3ncc(C(=O)N4CCOCC4)c3C)nc2)n1", "inhibition": "0.113% (inactive)"}
{"molecule": "COc1ccc(C(=O)N2CCC(Cc3nc(-c4cnccn4)no3)CC2)cc1", "inhibition": "6% (inactive)"}
